The source of these data is ChEMBL document CHEMBL3988442, “University of Dundee, Small-Polar-MMV Screening Library” (2021).

The target in assay [1] is T1, Aspartate--tRNA(Asp/Asn) ligase (Mycobacterium tuberculosis (strain ATCC 25618 / H37Rv)) (UniProt P9WFW3). Note: in the data most compounds retested in dose-response had high values.
T1 sequence (whole entry): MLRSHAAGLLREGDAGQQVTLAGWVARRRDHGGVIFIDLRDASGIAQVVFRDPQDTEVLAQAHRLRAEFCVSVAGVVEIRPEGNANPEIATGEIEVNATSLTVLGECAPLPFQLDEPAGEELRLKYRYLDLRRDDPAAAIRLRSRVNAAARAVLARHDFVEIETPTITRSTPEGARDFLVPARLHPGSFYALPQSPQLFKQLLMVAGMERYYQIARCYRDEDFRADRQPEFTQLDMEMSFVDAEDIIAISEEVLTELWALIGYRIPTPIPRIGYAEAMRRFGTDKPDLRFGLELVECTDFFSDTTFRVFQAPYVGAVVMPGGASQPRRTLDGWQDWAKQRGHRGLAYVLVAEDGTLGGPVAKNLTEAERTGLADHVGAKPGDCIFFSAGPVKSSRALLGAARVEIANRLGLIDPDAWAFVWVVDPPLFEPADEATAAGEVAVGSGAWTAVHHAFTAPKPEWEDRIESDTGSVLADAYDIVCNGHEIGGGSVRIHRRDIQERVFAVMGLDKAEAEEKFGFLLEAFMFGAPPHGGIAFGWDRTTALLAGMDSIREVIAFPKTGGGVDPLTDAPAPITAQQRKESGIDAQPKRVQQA
The assay is described as follows: Assay for Asp RNA synthetase-1 from Mycobacterium tuberculosis. The class given is functional. Details: scale not given: direction of the effect not stated beside the values. Conditions: 30 µM.

Assay [2] has as its target Shiga toxin 2 (Escherichia coli O157:H7) (UniProt P09385+P09386). The assay is described as follows: E. coli 0.157:H7 Shiga Toxin SOP - stx2 screening assay. In kind it is functional. Conditions: 30 µM. Details: scale not given: direction of the effect not stated beside the values.

As to `CCC(=O)N1CCC(c2nnc(Cn3cncn3)n2C2CC2)CC1`, the Percent Effect in assay [1] is -3.04%; in assay [2], -2.15%.

In the case of `CC(C)c1nc(CN2CCN(CC3CCCO3)CC2)cs1` (stereo unspecified), the Percent Effect in assay [1] is -0.404%; in assay [2] it was 12%.

For `OCC1CCCN1c1cc(N2CCc3ccccc3C2)ncn1` (stereo unspecified), the figures for the Percent Effect in assay [1] and in assay [2] were 1.24% and -49.8%, respectively.

Take `CCCc1nc(C)cc(N2CCC3(CCC(=O)N(CCOC)C3)CC2)n1`: the values for the Percent Effect in assay [1] and in assay [2] were -4.22% and -2.13%, respectively.

Consider `CCC1CN(Cc2ccccc2)CCN1Cc1nnc(C2CCC2)o1` (stereo unspecified), for which the values for the Percent Effect in assay [1] and in assay [2] were -4.92% and -9.86%, respectively.

On to `CN(C)S(=O)(=O)N1CC[C@]2(C[C@H](Oc3ncccc3F)CO2)C1`, for which the Percent Effect in assay [1] came to 2.03%; in assay [2], 2.42%.

Turning to `Cc1ccnc(OCC(=O)N2CCC(C(N)=O)CC2)n1`, the Percent Effect in assay [1] is -6.44%; in assay [2] it was 1.84%.

On to `NC(=O)c1cccc(CC2CCN(C(=O)CO)C2)c1` (stereo unspecified), for which the Percent Effect in assay [1] was 3.02%; in assay [2], -19.3%.

As for `CCc1nc(C)c([C@H]2CN(C)C[C@@H]2C(=O)Nc2ccc(OC)cc2)[nH]1`, the Percent Effect is -1.19% in assay [1] and 9.62% in assay [2].

As for `Cc1noc(C)c1CNc1cc(N2CCCC2CO)ncn1` (stereo unspecified), the Percent Effect was -7.32% in assay [1] and -11.6% in assay [2].

Turning to `Cc1cccc(-c2nc(C)nn2CC(=O)N(C)C2CC2)c1`, the Percent Effect in assay [1] was -4.28%; in assay [2], 6.5%.

In the case of `CN(Cc1ccccc1)C(=O)c1nc(S(C)(=O)=O)n2ccccc12`, the Percent Effect in assay [1] is -4.08%; in assay [2] it was 20.9%.

With `O=C(c1ccn[nH]1)N1CCCC(n2cncn2)C1` (stereo unspecified), the Percent Effect in assay [1] is -5.6%; in assay [2] it was -25%.

Consider `CC(C)NC(=O)N1CCC2(CC(C(=O)NCc3cccnc3)=NO2)C1` (stereo unspecified), for which the Percent Effect is 2.53% in assay [1] and -11.6% in assay [2].

Regarding `CCc1nc(C)c([C@H]2CN(C)C[C@@H]2C(=O)NCCc2cnccn2)[nH]1`, the Percent Effect in assay [1] was -1.15%; in assay [2] it was -9.87%.

In the case of `Cc1noc([C@H]2C[C@H]3OCC[C@H]3N(S(=O)(=O)C3CC3)C2)n1`, the Percent Effect in assay [1] stood at 0.456%; in assay [2] it was 19.9%.

As to `Cc1cc(C[C@@H]2CCC[C@H]2NCc2cc(C)c(O)c(C)c2)on1`, the Percent Effect in assay [1] is 2.31%; in assay [2], -2.65%.

In the case of `CCN(C)c1ncnc2c1CCN(Cc1ccc(OC)cc1)CC2`, the results for the Percent Effect in assay [1] and in assay [2] were 7% and 4.46%, respectively.
